The source made the active and inactive calls. No stated cut-off is given here; in the data, active means inhibition of mean fluorescence above about 33%; inactive means the rest.

This assay in a line: quorum sensing inhibitors in bacterial reporter, SAR follow-up, flow cytometry, SAR analogs (AID 1014).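 Further: Staphylococcus aureus RN6390 with RNAIII-GFP reporter stimulated by AIP; bacteria incubated with compound for 3 hours at 37 °C.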 Conditions: at 20 µM, stronger effect = higher value; inhibition of percent positive cells: flow cytometry fluorescence, measured here: percent reporter-positive cells.
As for `O=C(Nc1ccc2c(c1)OCO2)C(c1ccccc1)N1CCCCC1` (configuration not stated), the inhibition of percent positive cells was -0.7% and the inhibition of mean fluorescence was 40.3% (active).

With `COc1ccccc1N1CCN(C(CNC(=O)c2ccc(F)cc2)c2cccnc2)CC1` (configuration not stated), the inhibition of mean fluorescence was 6.4% (inactive) and the inhibition of percent positive cells is -1.7%.

As for `Cc1ccc(Nc2c(F)c(F)c(F)c(F)c2C(=O)O)cc1`, the inhibition of percent positive cells was -0.2% and the inhibition of mean fluorescence is 9.9% (inactive).

`COc1ccc(C2C(C(=O)Nc3ccc4c(c3)OCO4)c3ccccc3C(=O)N2C2CCCCC2)cc1` (configuration not stated): the inhibition of mean fluorescence was 8% (inactive) and the inhibition of percent positive cells came to 0.6%.

As for `O=C(O)c1ccccc1Nc1ccccc1C(=O)O`, the inhibition of percent positive cells was -0.5% and the inhibition of mean fluorescence was 5.8% (inactive).

As to `CC(NC(=O)c1cccc(F)c1)C(c1cccs1)N1CCN(c2ccccc2F)CC1` (configuration not stated), the inhibition of percent positive cells was determined as 0.2% and the inhibition of mean fluorescence is 16.4% (inactive).

`O=C(Nc1ccc2c(c1)OCO2)C(c1ccccc1)N1CCN(C(=O)c2ccco2)CC1` (configuration not stated): the inhibition of mean fluorescence was -23.7% (inactive) and the inhibition of percent positive cells was 1%.

For `COc1ccc(NC(=O)C(c2cc3c(cc2[N+](=O)[O-])OCO3)N2CCN(C=O)CC2)cc1` (configuration not stated), the inhibition of percent positive cells stood at 0% and the inhibition of mean fluorescence was -23.1% (inactive).

`CCOc1ccc(Nc2nc3c(S(=O)(=O)c4ccccc4)nnn3c3ccccc23)cc1`: the inhibition of mean fluorescence is -16.3% (inactive) and the inhibition of percent positive cells was -0.2%.

Consider `Cc1cccc(OCC(=O)Nc2sc3c(c2C#N)CCCC3)c1C`, for which the inhibition of mean fluorescence was 28.1% (inactive) and the inhibition of percent positive cells worked out at 1.4%.

For `CC(C)c1ccc(NC(=O)C(c2ccc3c(c2)OCO3)N2CCc3ccccc32)cc1` (configuration not stated), the inhibition of percent positive cells was -1.6% and the inhibition of mean fluorescence is 26.3% (inactive).

`CC1CCN(C(C(=O)Nc2ccc(C(C)C)cc2)c2ccc3c(c2)OCO3)CC1` (configuration not stated): the inhibition of percent positive cells is -0.9% and the inhibition of mean fluorescence was 35% (active).

Consider `O=C(NC1CCCC1)C(c1cc2c(cc1[N+](=O)[O-])OCO2)N1CCOCC1` (configuration not stated), for which the inhibition of mean fluorescence was -11.5% (inactive) and the inhibition of percent positive cells is -0.1%.

For the compound `CCOc1ccc(Nc2nc3c(S(=O)(=O)c4ccc(C(C)C)cc4)nnn3c3ccccc23)cc1`, the inhibition of percent positive cells is -0.1% and the inhibition of mean fluorescence is -3.7% (inactive).

As to `CCc1ccc(Nc2nc3c(S(=O)(=O)c4ccccc4)nnn3c3ccccc23)cc1`, the inhibition of percent positive cells is -1.2% and the inhibition of mean fluorescence was 20.8% (inactive).

Take `COc1ccc(C(=O)N2CCC(C(=O)Nc3ccc4c(c3)OCO4)CC2)cc1`: the inhibition of percent positive cells was 0% and the inhibition of mean fluorescence is -3.1% (inactive).

Turning to `COc1ccc(CC(=O)Nc2oc(-c3ccccc3)c(-c3ccccc3)c2C#N)cc1`, the inhibition of percent positive cells was found to be 1.3% and the inhibition of mean fluorescence is 42.6% (active).

In the case of `CC(C)(C)c1ccc(S(=O)(=O)c2n[nH]n3c2nc(=O)c2ccccc23)cc1`, the inhibition of mean fluorescence was 13.3% (inactive) and the inhibition of percent positive cells is -1.8%.

Turning to `CC1CCc2nn(CC(=O)Nc3ccc4c(c3)OCCO4)cc2C1` (configuration not stated), the inhibition of mean fluorescence is 4.5% (inactive) and the inhibition of percent positive cells amounted to 0%.

Regarding `O=C(Nc1ccc2c(c1)OCCO2)C(c1ccccc1)N1CCOCC1` (configuration not stated), the inhibition of percent positive cells came out at 2.3% and the inhibition of mean fluorescence is 9.5% (inactive).

In the case of `CN=C1NC(=O)CC(C(=O)Nc2ccc3ccccc3c2)S1` (configuration not stated), the inhibition of percent positive cells is -0.3% and the inhibition of mean fluorescence was -1.7% (inactive).

With `CC(=O)Nc1ccc(Nc2nc3c(S(=O)(=O)c4ccc(C(C)C)cc4)nnn3c3ccccc23)cc1`, the inhibition of percent positive cells was 0.4% and the inhibition of mean fluorescence was 13.8% (inactive).

In the case of `N#Cc1c(NC(=O)COc2ccccc2)sc2c1CCCC2`, the inhibition of percent positive cells came to 2.5% and the inhibition of mean fluorescence is -5% (inactive).

In the case of `O=C(CN1C(=O)c2ccccc2C1=O)N=C1NC(=O)CS1`, the inhibition of percent positive cells was -1.2% and the inhibition of mean fluorescence was 3.2% (inactive).

Regarding `CC1CN(CCC(=O)Nc2ccc3c(c2)OCO3)CC(C)O1` (configuration not stated), the inhibition of percent positive cells was -1.3% and the inhibition of mean fluorescence was 14% (inactive).

Take `O=C(NCC(c1cccnc1)N1CCc2ccccc21)c1ccc(F)c(F)c1` (configuration not stated): the inhibition of percent positive cells was -0.3% and the inhibition of mean fluorescence is 19.9% (inactive).

For the compound `CCc1ccc(Nc2nc3c(S(=O)(=O)c4ccc(C(C)(C)C)cc4)nnn3c3ccccc23)cc1`, the inhibition of mean fluorescence was 3.7% (inactive) and the inhibition of percent positive cells was -0.1%.

In the case of `O=C(Nc1ccc2c(c1)OCO2)C(c1ccc(Cl)cc1)N1CCC2(CC1)OCCO2` (configuration not stated), the inhibition of percent positive cells was -0.8% and the inhibition of mean fluorescence was -0.5% (inactive).

As to `COc1c(F)c(F)c(C(=O)O)c(Nc2ccccc2)c1F`, the inhibition of percent positive cells is -2.3% and the inhibition of mean fluorescence is -23.9% (inactive).

In the case of `CC1CC(C)CN(C(C(=O)Nc2ccc(C(C)C)cc2)c2cc3c(cc2[N+](=O)[O-])OCO3)C1` (configuration not stated), the inhibition of mean fluorescence is -12.5% (inactive) and the inhibition of percent positive cells is -0.1%.

Take `CCOC(=O)c1c(C)oc2cc(Br)c(O)c(Br)c12`: the inhibition of mean fluorescence is 55.9% (active) and the inhibition of percent positive cells is 0.7%.

On to `O=C(CN1CC(c2ccccc2)CC1=O)Nc1ccc2c(c1)OCO2` (configuration not stated), for which the inhibition of mean fluorescence was 5.5% (inactive) and the inhibition of percent positive cells is -0.1%.

For `O=C(O)c1ccccc1Nc1cn2ncc([N+](=O)[O-])c2c(=O)[nH]1`, the inhibition of percent positive cells is -0.3% and the inhibition of mean fluorescence is -1.7% (inactive).

Consider `CC1CCN(C(=O)Cn2cc(SCC(=O)Nc3ccc4c(c3)OCO4)c3ccccc32)CC1`, for which the inhibition of percent positive cells was -0.2% and the inhibition of mean fluorescence is -4.6% (inactive).

`O=C(NCC(c1cccnc1)N1CCN(c2ccccc2F)CC1)c1ccc(F)cc1` (configuration not stated): the inhibition of mean fluorescence was 11.5% (inactive) and the inhibition of percent positive cells was -1.8%.

With `O=C(NCC(c1cccnc1)N1CCN(c2ccccc2)CC1)c1ccccc1F` (configuration not stated), the inhibition of mean fluorescence was -31.8% (inactive) and the inhibition of percent positive cells is -1.7%.

For the origin of these results see PubChem BioAssay AID1014 (NMMLSC, 2008).
